BRCA1 expr act: qHTS Assay to Identify Small Molecule Activators of BRCA1 Expression; MCF7-BRCA1-FFLuc reporter, luminescence, 48 h; response scale: scaled: vehicle 0%, 10 µM genistein 100%; Potency, µM (top dose mostly 46.1 µM), inactives show at the highest dose activation, most hits filed as activators; hit rate 1.1% among 380,000; AID 624202, 2012; further: potency means the concentration at half of the fitted maximal effect; nearly all actives have a fitted effect of over 80% in size
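MCF7-BRCA1-FFLuc cells, 2000/well in phenol-red-free MEM, attached 2 h then treated 48 h at 37 C. Luciferase luminescence read 15 min after reagent; normalized to genistein maximum activation (10microM) and DMSO, concentration-response fitted.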
Apoferritin bind: qHTS Assay for Identification of Novel General Anesthetics | Ferritin light chain (Equus caballus), P02791 | hit rate 0.074% among 350,000 | apoferritin/1-aminoanthracene competitive binding, fluorescence | Potency, µM (doses to about 77.5 µM), for inactives: top-dose activity change, negative = displacement, usual class: inhibitors | AID 485281, 2010; further: potency means the concentration at half of the fitted maximal effect; on the % scale 0 is the no-effect control and ±100 the full control effect; nearly all actives have a fitted effect of over 20% in size
Target sequence (P02791 2-175 limits assumed): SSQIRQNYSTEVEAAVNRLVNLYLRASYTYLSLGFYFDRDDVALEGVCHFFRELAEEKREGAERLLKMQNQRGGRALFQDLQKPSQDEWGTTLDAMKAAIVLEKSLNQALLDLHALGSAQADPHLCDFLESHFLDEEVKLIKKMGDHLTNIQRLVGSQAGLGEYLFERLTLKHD
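10 uM apoferritin + 50% sat. 1-AMA, PBS; cpd 10 min RT; Ex380/Em535 endpoint; normalized to free probe vs complex; 4-param Hill fit; propofol titration as pos. ctrl.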
a7 integrin act: qHTS for Activators of Integrin-Mediated Alleviation for Muscular Dystrophy. alpha7betagal myoblasts, beta-gal FDG fluorescence, 48 h. Potency, µM (top dose mostly 38.3 µM), inactives show top-dose activation, hits mostly activators. hit rate 0.064% among 350,000;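 further: potency means the concentration at half of the fitted maximal effect; 100% = response of the positive control SU9516; nearly all actives have a fitted effect of over 60% in size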
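Alpha7betagal+/- myoblasts (passage 13) were plated 16-24 hr, then exposed to compounds (1:260 dilution of DMSO stock) for 48 hours at 37C. After MPER lysis, β-galactosidase reporter activity was read as FDG fluorescence (ex 480/em 540) after 30 minutes.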
PKM2 act: qHTS Assay for Activators of Human Muscle isoform 2 Pyruvate Kinase; Pyruvate kinase PKM (Homo sapiens), P14618; purified PKM2, Kinase-Glo ATP luminescence, activation; response scale: 0% is enzyme alone, no compound; Potency, µM (titrated, usually from 57.5 µM), without a hit: at the highest dose activation, actives largely listed as activators; hit rate 0.34% among 260,000; further: potency means the concentration at half of the fitted maximal effect; on the % scale 0 is the no-effect control and ±100 the full control effect; nearly all actives have a fitted effect of over 55% in size
Target sequence (P14618 whole entry, looked up, canonical isoform): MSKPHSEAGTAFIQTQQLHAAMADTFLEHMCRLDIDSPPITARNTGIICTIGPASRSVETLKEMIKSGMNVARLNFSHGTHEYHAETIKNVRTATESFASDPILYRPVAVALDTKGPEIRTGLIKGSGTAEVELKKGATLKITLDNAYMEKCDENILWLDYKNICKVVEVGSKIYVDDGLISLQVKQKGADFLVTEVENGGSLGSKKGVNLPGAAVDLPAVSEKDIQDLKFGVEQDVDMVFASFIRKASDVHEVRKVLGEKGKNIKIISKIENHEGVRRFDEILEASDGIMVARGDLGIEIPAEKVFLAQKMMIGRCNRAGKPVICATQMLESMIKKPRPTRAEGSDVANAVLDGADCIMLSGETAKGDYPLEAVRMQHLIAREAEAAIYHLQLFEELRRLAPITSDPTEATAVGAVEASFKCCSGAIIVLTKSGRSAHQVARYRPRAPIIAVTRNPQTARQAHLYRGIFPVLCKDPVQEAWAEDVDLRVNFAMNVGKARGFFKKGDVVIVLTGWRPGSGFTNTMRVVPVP
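Purified hPK-M2 (>95% pure) converted ADP (0.1 mM final) to ATP with 0.5 mM PEP in 50 mM imidazole pH7.2, KCl, MgCl2, Tween 20, BSA; 1 h at room temperature. ATP detected by Kinase-Glo luminescence.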
IL-2 act: qHTS of IL-2 Activators | IL-2 activation reporter assay, cell-based qHTS; stimulated with anti-CD3/CD4/CD28 beads; in transgenic mouse T cells | activation, % (series mostly up to about 46 µM) | hit rate 0.065% among 360,000 | AID 652025, 2013; in the data active means activation above about 50%; inconclusive means mostly about 30% to 49%; further: 0% is about no effect
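Using fluorescent plate cytometry, EGFP and DsRed are detected in transgenic mouse T cells stimulated 18 h at 37 degrees C with antibody-coated beads after 60 min compound pretreatment.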
* marks the source's active call; other numbers are inactive results; ? = inconclusive; nt = no result shown; ! = not active in a repeat; [ ] = remark or other dose. The list is not random: actives were taken first. Their share in the collection is about 1.3%. Unless noted, the call rests on the fitted dose curve; in most records, active means well fitted curve in the direction sought with a large enough effect; inconclusive means small, poorly fitted or top-dose-only effect, or another doubt; inactive means no such curve, though single readings can be large; an effect the other way counts as inactive or inconclusive.

SMILES	BRCA1 expr act	Apoferritin bind	a7 integrin act	PKM2 act	IL-2 act
CCc1ccc(/C=N/N2CCN(c3ccccn3)CC2)cc1	13µM*	-10%	-3%	7%	0
COc1[nH]c(/N=C/c2ccco2)c(C#N)c1C#N	2%	nt	nt	nt	nt
CC1CC(C)CN(CC(=O)Nc2ccc3c(c2)OCCO3)C1 (stereo not given)	13µM*	-9%	-5%	1%	-1
O=C(Nc1cccc(O)c1)c1cc(-c2ccccc2Cl)on1	7%	-14%	11%	-3%	-1
COc1ccc(OCC2CN3C(CCC(C)C3c3ccc(Br)cc3)C(=O)O2)cc1 (stereo not given)	nt	-14%[15.3 µM]	nt	nt	nt
COc1ccc(-c2nc3ccc(NC(=O)CO)cc3c(=O)n2Cc2cccc(Cl)c2)cc1COc1ccc(NC(C)=O)cc1	-48%	nt	nt	nt	nt
c1ccc2c3c([nH]c2c1)CCCC3	2%	nt	nt	nt	nt
O=C(COC(=O)CNC(=O)c1ccccc1)Nc1nc(-c2ccccc2)cs1	6.3µM*	?	4%	11%	-3
Cn1c(=O)c(=O)n(C)c2cc(S(=O)(=O)N3CCc4ccccc43)ccc21	-19%	-19%	-3%	2µM*	-2
CC(C)Cc1nnc(NC(=O)C23CC4CC(CC(C4)C2)C3)s1	6%	-15%	32%	nt	0
CCCn1ccc2c(OCC(=O)Nc3cc(C)ccc3C)cccc2c1=O	0%	60%	nt	nt	nt
Cc1c(C)c2ccc(OCC(=O)c3ccccc3)cc2oc1=O	6.3µM*	-6%	19%	nt	-3
CC(=O)c1cccc(Nc2ccc(Br)cc2)c1	10µM*	nt	nt	nt	0
COc1ccc2c(c1)c(C(C)=O)c(C)n2-c1ccc(C(C)=O)cc1	-10%	-9%	0%	nt	0
Cc1ccc(S(=O)(=O)N2CCCC2)cc1S(=O)(=O)N1CCCC1	-18%	-1%	-20%	-6%	0
O=C(Nc1ccc(Cl)cc1)N1CCC(c2ccccc2)C1 (stereo not given)	?	-16%	5%	-11%	-3
CCOC(=O)c1ccc(NC(=S)N2CCCC(C)C2)cc1 (stereo not given)	58%	?	-22%	1%	-1
CC(C)(C)c1ccc(C(=O)c2c[nH]c(C(=O)O)c2)cc1	33%	-5%	5%	32µM*	-1
CCOC(=O)c1ccccc1NC(=O)c1sc2ncn(Cc3cccc(F)c3)c(=O)c2c1C	nt	-14%	nt	nt	nt
CCCn1nc2cc(C(=O)NCCc3cccs3)ccc2c1OCC	11µM*	1%	-1%	1%	0
CCN(CC)c1ccc(NC2CC(=O)N(CCc3ccc(OC)cc3)C2=O)cc1 (stereo not given)	-23%	-14%	-11%	29%	125*
CC(C)CCNC(=O)CN1C(=O)CSc2ccc(S(=O)(=O)N3CCC(C)CC3)cc21	nt	2%	nt	nt	nt
Cc1ccc(C2CC(c3ccc(NS(C)(=O)=O)cc3)=NN2C(=O)c2ccco2)cc1 (stereo not given)	-34%	7%	-7%	?	-2
COc1ccccc1N1CCN(C(=O)c2ccc3c(=O)n(Cc4ccco4)c(=S)[nH]c3c2)CC1	-27%	?	-49%[7.66 µM]	1.1µM*	0
Cc1cc(C(F)(F)F)c(C#N)c(N2CCOCC2)n1	-1%	-1%	34%	0%	-1
SMILES	BRCA1 expr act	Apoferritin bind	a7 integrin act	PKM2 act	IL-2 act
COc1cccc(NC(=O)Nc2cccc(C)n2)c1	13µM*	9%	?	nt	-3
CC(C)Oc1ccc(C(=O)NC2CCCCC2)cc1	4.5µM*	-7%	-17%	-1%	-2
Nn1c(SCC(=O)Nc2ccc3c(c2)OCO3)nnc1C1CCCCC1	-18%	5µM*	5%	-1%	1
O=C(CSc1nccn1-c1ccc(Cl)cc1)Nc1nc2ccccc2s1	nt	65%	nt	nt	nt
CCOc1ccc(NC(=O)NC(C)c2c(-n3cccc3)sc3c2CCN(CC)C3)cc1 (stereo not given)	nt	1%	nt	nt	nt
O=C(CCCc1ccccc1)NC12CC3CC(CC(C3)C1)C2	2.8µM*	?	-37%	0%	-1
CCC(CC)c1nnc(NC(=O)COc2ccc3c(c2)OCO3)s1	1%	?	-4%	-14%	0
COc1ccc(OCc2cc(C(=O)N(C)Cc3cnccn3)no2)c(Cl)c1	8.9µM*	-21%	5%	3%	-3
CCc1ccc(NC(=O)C(=S)NC2CCCCC2)cc1	2µM*	-3%	0%	-4%	0
COc1ccc(/C=C/C(=O)NC(=S)N2CCN(c3ccccc3OC)CC2)cc1	4µM*	-19%	-10%	1%	0
Cn1c(N)c(C(=O)COC(=O)Cc2c(F)cccc2Cl)c(=O)n(C)c1=O	-18%	nt	30%	nt	6
CCC(C)c1ccc(NC(=O)c2cccnc2)cc1 (stereo not given)	3.5µM*	-8%	-20%	-4%	-1
C=CCC1C=CC(OC(=O)OCC)C(COC(=O)OCC)O1 (stereo not given)	nt	1%[15.3 µM]	nt	nt	nt
COCC(=O)N/N=C\c1ccccc1OC/C=C/c1ccccc1	92%	?	-18%	-14%	0
Cc1nc2ccccc2nc(=O)c1NNc1ccccc1	5µM*!	-20%	2%	-1%	-2
O=Nc1c(O)[nH]c2c(Cl)c(Cl)ccc12	nt	-22%	nt	nt	nt
O=C(COC(=O)c1ccccc1OCCOc1ccccc1)Nc1ccccc1Br	5%	nt	nt	nt	nt
Clc1ccc(-n2ncc3c(NCc4ccccn4)ncnc32)cc1	10µM*	?	3%	-2%	2
O=c1[nH]c(CSc2ccccn2)nc2ccccc12	91%	-9%	-23%	-1%	-3
S=C(NN=Cc1ccc2c(c1)OCO2)NN=Cc1ccc2c(c1)OCO2	3%	nt	-33%	nt	-1
Cc1cc(C(=O)COC(=O)c2cc(Cl)ccc2N)c(C)n1Cc1ccco1	2.8µM*	-4%	15%	4%	0
O=c1c2c3c(sc2nc2n1CCCCC2)CCCCC3	nt	1%	nt	-1%	nt
O=C(O)c1ccc2c(c1)C(=O)N([C@H](Cc1ccc(O)c(O)c1)C(=O)O)C2=O	nt	0%	nt	nt	nt
Cc1csc(NC(=O)CSc2nnc(-c3ccoc3C)o2)n1	10µM*	-14%	-32%	-6%	-1
O=C(Nc1ccc2c(c1)OCO2)c1ccc2sc([C@@H]3O[C@H](CO)[C@H](O)[C@H](O)[C@H]3O)nc2c1	5%	nt	nt	nt	0
SMILES	BRCA1 expr act	Apoferritin bind	a7 integrin act	PKM2 act	IL-2 act
CC1CCc2c(sc(NC(=O)C3CCCO3)c2C#N)C1 (stereo not given)	10µM*	-8%	8%	2%	1
O=S(=O)(Nc1cccc2cccnc12)C1CC1	-63%	nt	nt	nt	nt
O=C(OCCOc1cccc(Cl)c1)c1ccc2ncsc2c1	-57%	-3%	4%	16µM*	-1
COC(=O)c1cc(=O)nc2sc3cc(OC)ccc3n12	1%	22%	6%	6%	-1
COc1cc2c(cc1OC)C(NC(=O)C(F)(F)F)C/C2=N\O (stereo not given)	6%	0%	11µM*	-8%	1
O=C(CSc1nnnn1-c1ccc(O)cc1)Nc1cccc(S(=O)(=O)N2CCCC2)c1	-53%	?	9%	5%	0
CC(=O)Cc1nsc(Nc2ccc(F)cc2)n1	?	-5%	10%	-2%	-3
